HCV inhibitor = blocks hepatitis C virus. Huh7.5.1 HCVcc-Cre infection, luciferase reporter, 44 h. Potency, µM (series often up to 41.8 µM), for inactives: top-dose activity change, negative = inhibition, usual class: inhibitors. 340,000 tested, 3.4% active. AID 651820; further: potency means the concentration at half of the fitted maximal effect
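Antiviral activity was scored by luciferase reporter output from cells infected with HCVcc-Cre (~0.5 moi) in presence of compound, 44 h infection period, cells seeded 1,000/well 4 h prior.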
Pf growth 96h = P. falciparum growth inhibition at 96 hour, primary screen for plastid delayed-death inhibitors. P. falciparum luciferase reporter growth, 96 h. Potency, µM (doses to about 28.7 µM), for the others: at the top dose activity change, negative = inhibition, most hits filed as inhibitors. 320,000 tested, 6.9% active; further: potency means the concentration at half of the fitted maximal effect
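Cell-based qHTS: luciferase-tagged P. falciparum in erythrocytes (2% hematocrit, 0.05% parasitemia final) incubated with compounds for 96 hours, 37 C, 5% CO2; luciferase detection reagent then added and luminescence measured.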
Pf growth 48h = P. falciparum growth inhibition at 48 hours (one generation) | P. falciparum luciferase growth in erythrocytes, 48 h | Potency, µM (series often up to 28.7 µM), inactives show top-dose activity change, negative = inhibition, hits mostly inhibitors | 310,000 tested, 5.9% active | AID 504832; further: potency means the concentration at half of the fitted maximal effect
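In quantitative HTS format, infected erythrocytes bearing luciferase-reporter parasites were treated for a single generation at 37 C. Luminescence after adding detection reagent served as the growth measure.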
HCMV antiviral = human cytomegalovirus inhibition; HFF cells, HCMV-luciferase reporter, 72 h; stronger effect = lower value; activity change, negative = inhibition, % at 57.5 µM; 410,000 tested, 4.5% active; in the data active means activity change below about -60%; inconclusive means no clear call, values can overlap the other calls; inactive means above about -39%
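Luciferase read-out from HCMV-luciferase-infected HFFs (MOI 1 PFU/cell) 72 h post infection at 37C; compounds added after 16 h cell attachment; activity normalized between buffer-only basal and Salinomycin (10uM) inhibitor controls.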
Numbers without * were called inactive; ? = inconclusive; / = no result given. Most compounds without a hit are left out; they make up all but 13% or so of the library. Unless noted, the call rests on the fitted dose curve; in most records, active means well fitted inhibition curve with a large enough effect; inconclusive means small, poorly fitted or top-dose-only effect, or another doubt; inactive means no such curve, though single readings can be large or run the other way. On the % scale 0 is the no-effect control and ±100 the full control effect.

SMILES	HCV inhibitor	Pf growth 96h	Pf growth 48h	HCMV antiviral
Cc1cc(Br)ccc1OCCCCN1CCCCC1	10µM*	116.3%	?	-35.6
CCc1c(C)nc2ncnn2c1N1CCC(C(=O)NCc2cccs2)CC1	?	8.5%	-15.0%	-25.7
OCC1OC(n2cnc3c(=S)nc[nH]c32)C(O)C1O (configuration not stated)	/	9.53µM*	?	/
COC(=O)c1cc(NC(=O)CC2SC(=Nc3ccccc3)N(CCc3c[nH]c4ccccc34)C2=O)cc(C(=O)OC)c1 (configuration not stated)	4.47µM*	1.65µM*	13.1µM*	25.6
CC(=O)SC1CC(=O)N(c2ccc(C(C)(C)C)cc2)C1=O (configuration not stated)	12.7%	36.0%	23.6%	11.6
COc1ccc(CSC(=S)NNc2ccccc2)cc1	/	/	/	36.9
CC(C)NC(=O)C1CCC(Cn2c(=O)c3sccc3n(CC(=O)NCc3ccccc3)c2=O)CC1 (configuration not stated)	/	/	/	19.5
CCCCCCC(C)n1[nH]c(=O)c2c(C)cc(=O)[nH]c21 (configuration not stated)	-13.2%	-95.1%	2.3%	-70.2*
Cn1c(-c2ccc3c(c2)OCO3)cc(=O)c2ccccc21	13.0%	11.1%	?	-26.9
CCN(CC)S(=O)(=O)c1ccc(C(=O)NCCCN=C2NS(=O)(=O)c3ccccc32)cc1	?	8.28µM*	?	-10.0
COc1cc(C=C(C#N)c2ccc([N+](=O)[O-])cc2)ccc1O	/	/	/	-19.4
CCOC(=O)c1c(C)oc2ccc(O)c(CN3CCCCC3)c12	-18.5%	29.7%	11.7µM*	-19.8
Cc1ccc(Nc2c(-c3ccccc3O)nc3cnccn23)cc1	-10.8%	0.0%	5.86µM*	-38.1
COc1ccc(-c2nc3ccccc3s2)cc1NC(=O)c1ccc(C#N)cc1F	/	/	/	4.0
CCc1ccccc1NC(=O)C(=O)c1cc(C)n(-c2ccccc2F)c1C	/	/	/	8.0
CCC1(C)Cc2c(sc(NC(=S)NC(=O)c3ccccc3)c2C#N)CO1 (configuration not stated)	6.6%	57.5%	24.7%	7.5
COc1cccc(C(=O)NNC(=O)c2ccccc2)c1	3.0%	?	67.6%	187.0
CCOC(=O)c1cccn1C1C(=O)N(Cc2ccc(C(F)(F)F)cc2)c2ccccc21 (configuration not stated)	/	/	/	-5.3
O=c1c2sccc2n(Cc2cc(=O)n3cc(Cl)ccc3n2)c(=O)n1-c1ccccc1	/	/	/	-19.9
COc1ccc(C(=O)c2c(C(F)(F)F)oc3c2C(=O)c2ccccc2C3=O)cc1OC	?	?	/	-103.2*
CCCC[C@@H](CN[C@H](C)CNC)NCC1CCC(C(C)(C)C)CC1 (some centres not stated)	?	?	?	-86.7*
COc1ccc(N(CC(O)Cn2nnc3ccccc32)S(=O)(=O)c2ccc(C)cc2)cc1 (configuration not stated)	11.2%	/	?	-61.5*
CCOc1ccc(N(CC)C(=O)c2nn(-c3ccc(OC)cc3)c(=O)c3c2c2ccccc2n3C)cc1	?	?	1.47µM*	-9.0
COc1ccc(N2CCN(C(=O)CN3CCSc4ccccc43)CC2)cc1	/	/	/	-9.5
Cc1ccc(C(=O)N2CCC3(CC2)Oc2ccc(F)cc2C(=O)C32CC(c3ccccc3)=NO2)s1 (configuration not stated)	-2.9%	10.4µM*	?	-14.5
COc1ccc(N/C(N)=N/c2nc(CSc3nnc(C)s3)cc(=O)[nH]2)cc1	-9.1%	51.2%	-14.0%	-22.3
COc1ccc(C2CC(=O)N(CC(=O)Nc3cccc(C)c3C)c3ccccc3S2)cc1OC (configuration not stated)	/	/	/	-4.9
COc1ccc(/C=N/Nc2nc(-c3ccc(C)cc3)c(NC(C)=O)s2)cc1	?	4.65µM*	2.33µM*	-12.8
CCCCNC(=O)Cn1c(=O)c2c(ncn2CCC(C)C)n(Cc2ccccc2)c1=O	8.8%	2.33µM*	?	-30.0
CCOc1ccc(C(=O)C[n+]2cccc3cc(C)ccc32)cc1	?	7.1%	8.28µM*	-81.3*
